TDP1 cell noCPT: qHTS for Inhibitors of human tyrosyl-DNA phosphodiesterase 1 (TDP1): qHTS in cells in absence of CPT. DT40 Tdp1-/- hTDP1 cells, no CPT, ATP luminescence, 48 h. 15% of 420,000 active. Potency, µM (doses to about 46.2 µM), for the others: top-dose activity change, negative = growth inhibition, actives largely listed as inhibitors; further: potency means the concentration at half of the fitted maximal effect; on the % scale 0 is the no-effect control and ±100 the full control effect; nearly all actives have a fitted effect of over 55% in size
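A cellular qHTS used chicken DT40 cells lacking endogenous Tdp1 but carrying stably transfected human TDP1. Compounds were applied without camptothecin, and cell growth kinetics were judged by ATP-dependent luminescence after ≥48 hr.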
TDP1 cell CPT: qHTS for Inhibitors of human tyrosyl-DNA phosphodiesterase 1 (TDP1): qHTS in cells in presence of CPT; Potency, µM (top dose mostly 46.2 µM), without a hit: at the highest dose activity change, negative = growth inhibition, usual class: inhibitors; AID 686979, 2013; chicken DT40 Tdp1-/-;hTDP1 cells + 20 nM CPT, ATP luminescence, 48 h; 12% of 420,000 active; further: potency means the concentration at half of the fitted maximal effect; on the % scale 0 is the no-effect control and ±100 the full control effect; nearly all actives have a fitted effect of over 55% in size
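Cell growth measured by CellTiter-Glo luminescence after a minimum 48 h, 37 C compound exposure with 20 nM CPT in Tdp1-knockout DT40 cells stably expressing hTDP1, seeded 400/well; qHTS titration format.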
IL-1B inflam inh: qHTS for Inhibitors of Inflammasome Signaling: IL-1-beta AlphaLISA Primary Screen. THP-1 LPS/ATP IL-1B secretion, AlphaLISA, 16 h; stronger effect = lower value. activity change, % at 57.5 µM. 4.7% of 360,000 active. AID 743279, 2014; in the data active means activity change below about -50%; inconclusive means mostly about -30% to -49%; further: on the % scale 0 is the no-effect control and ±100 the full control effect
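THP-1 cells pretreated 1 hr with compounds (up to 57.5 uM final), then stimulated with LPS (250 ng/mL final) plus ATP (1.25 mM final); secreted IL-1B measured by AlphaLISA after 16 hr, decreased signal indicating inhibition.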
TDP1 inh: qHTS Assay for Inhibitors of Tyrosyl-DNA Phosphodiesterase (TDP1); Tyrosyl-DNA phosphodiesterase 1 (Homo sapiens), Q9NUW8; recombinant TDP1, AlphaScreen DNA substrate cleavage; Potency, µM (series often up to 130 µM), for inactives: top-dose activity change, negative = inhibition, actives largely listed as inhibitors; 0.28% of 350,000 active; AID 485290, 2010; further: potency means the concentration at half of the fitted maximal effect; on the % scale 0 is the no-effect control and ±100 the full control effect; nearly all actives have a fitted effect of over 40% in size
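Recombinant human Tdp1 (E. coli-expressed, 1 nM final) preincubated with compounds 15 min at room temperature, then 5'-biotin/3'-phosphotyrosine-FITC DNA substrate (15 nM final) added for 5 min. AlphaScreen beads (10 ug/ml final) added 10 min; cleavage lowers signal.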
TGFb inhibitor: qHTS for Inhibitors of TGF-b. HepG2 CAGA-GFP TGF-b/SMAD3 reporter, GFP fluorescence, 18 h; TGF-beta stimulated, 500 pg/mL final. Potency, µM (top dose mostly 46.1 µM), for inactives: top-dose activity, negative = inhibition, most hits filed as inhibitors. 1.2% of 410,000 active. AID 588855, 2011; further: potency means the concentration at half of the fitted maximal effect; on the % scale 0 is the no-effect control and ±100 the full control effect; nearly all actives have a fitted effect of over 65% in size
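Inhibition was scored as loss of TGF-beta-induced (500 pg/mL final, 18 hours, 37 degrees C) GFP in HEPG2 cells carrying a CAGA-GFP reporter, in DMEM with 1% FBS. Well GFP was summed per cell; Activity was normalised to unstimulated and stimulated DMSO wells, then concentration-response fitting.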
HepG2 tox: qHTS for Inhibitors of TGF-b: Cytotox Counterscreen | HepG2 CAGA-GFP viability, ATP luminescence, 18 h | Potency, µM (doses to about 46.1 µM), inactives show top-dose activity change, negative = cytotoxicity, hits mostly cytotoxic | 0.76% of 410,000 active | AID 588856, 2011; further: potency means the concentration at half of the fitted maximal effect
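CellTiter-Glo luminescence gave cytotoxicity after 18 hours at 37 degrees C. The cells were HepG2 CAGA-GFP in 1% FBS DMEM, stimulated with 500 pg/mL TGF-beta after compound addition. %Activity was normalised to no-cell wells (complete cell-killing) and DMSO (no toxicity), and curves were fitted and classified.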
* marks the source's active call; other numbers are inactive results; i = inactive; ? = inconclusive; / = no result shown; [ ] = dose if it differs, or a comment. Only some compounds are listed: those with a hit (about 18% of all), similar ones and a draw of the others. Unless noted, the call rests on the fitted dose curve; in most records, active means well fitted curve in the direction sought with a large enough effect; inconclusive means small, poorly fitted or top-dose-only effect, or another doubt; inactive means no such curve, though single readings can be large; an effect the other way counts as inactive or inconclusive.

SMILES	TDP1 cell noCPT	TDP1 cell CPT	IL-1B inflam inh	TDP1 inh	TGFb inhibitor	HepG2 tox
Oc1ccccc1C1CCCCC1c1ccccc1 (centres undefined)	?	?	0	/	?	-46%
COc1cccc(-c2nc(N3CCN(c4ccccc4)CC3)c3ccccc3n2)c1O	16µM*	?	32	-4%	2%	-12%
Cn1ccc2cc(S(=O)(=O)N3CCCC(C(=O)NCc4ccc(F)cc4)C3)ccc21 (centres undefined)	?	?	/	-1%	?	-13%
COc1ccc(-c2nnc(-c3ccccc3O)o2)cc1	10µM*	?	23	/	-8%	0%
O=C(C1CCN(c2nnc(N3CCCC3=O)s2)CC1)N1CCN(c2cccc(C(F)(F)F)c2)CC1	1.8µM*	8.2µM*	36	3%	-25%	-19%
CCCCC(=O)Nc1c(C(=O)N2CCN(c3ccccc3)CC2)oc2ccccc12	9.2µM*	15µM*	/	11%	?	-18%
COc1ccc(-c2cc(C(=O)NCCc3ccccc3)no2)cc1OC	-14%	-23%	-1	-7%	?	-3%
O=C(NCC1CC1)c1cccc2c(-c3ccc(F)c(F)c3)coc12	?	?	-5	/	11%	-24%
CCCC(=O)NC(Nc1cccc(C(F)(F)F)c1)C(Cl)(Cl)Cl (centres undefined)	21µM*	?	8	-4%	?	-33%
CN(C)c1ccc(CNC(=O)C2(C)Cc3c(-c4cccc(C(F)(F)F)c4)ccnc3O2)cc1 (centres undefined)	?	16µM*	24	/	?	-20%
CC(C)C[C@H](NC(=O)c1nc[nH]c1C(=O)N[C@@H](CC(C)C)C(=O)OC(C)(C)C)C(=O)OCc1ccccc1	?	?	0	/	?	-33%
CCc1ccc(NC(=O)c2cnc(N3CCN(c4ccccn4)CC3)c3ccccc23)cc1	6.5µM*	7.3µM*	-19	5%	19%	-2%
CC(=O)c1cccc(NS(=O)(=O)c2ccc(N/C=C\C(=O)c3ccc(F)cc3)cc2)c1	10µM*	13µM*	?	4%	?	-18%
COc1ccc(N2CC(NC(=O)N3CCN(C(=O)c4ccco4)CC3)CC2=O)cc1OC (centres undefined)	1%	1%	8	/	11%	-3%
N#CCCN(C(=O)COC(=O)CCNS(=O)(=O)c1ccccc1)c1ccccc1	4%	6%	-6	0%[56.1 µM]	-5%	-2%
CC1=CN2C(=N)/C(=C/c3ccc([N+](=O)[O-])o3)C(=O)N=C2S1	1.3µM*	0.65µM*	-104*	3%	0%	-55%
CC(C)(C)NC(=O)C(c1ccsc1)N(CCc1ccccc1)C(=O)Cn1nnc2ccccc21 (centres undefined)	-30%	?	26	0%	-23%	2%
COC(=O)Nc1nc2ccc(C(=O)c3ccc(F)cc3)cc2[nH]1	/	/	/	6%	/	/
O=C(O)c1ccccc1-c1ccc(/C=c2\sc3nc4cc(Br)cnc4n3c2=O)o1	18µM*	16µM*	-3	7.9µM*	-1%	2%
CCc1noc(C)c1C(=O)N1CCCC(N2CCN(c3cccc(Cl)c3)CC2)C1 (centres undefined)	?	-18%	18	2%	-27%	-10%
CCCC(=O)N(CCN(Cc1ccccc1)C(=O)CCC)Cc1ccccc1	23µM*	?	-17	4%	-17%	0%
